Compound activity as filed in PubChem.
PTHR1 agonist – PTHR1 (human) receptor agonism | AID 743266 | Potency, µM (doses to about 115 µM), for the others: at the top dose activation, usual class: activators | Q03431 | hit rate 0.075% among 410,000 | HEK293 GP2 PTHR1 cells, GloSensor cAMP luminescence, 1 h; further: nearly all actives have a fitted effect of over 55% in size
Target sequence (Q03431 whole entry, looked up): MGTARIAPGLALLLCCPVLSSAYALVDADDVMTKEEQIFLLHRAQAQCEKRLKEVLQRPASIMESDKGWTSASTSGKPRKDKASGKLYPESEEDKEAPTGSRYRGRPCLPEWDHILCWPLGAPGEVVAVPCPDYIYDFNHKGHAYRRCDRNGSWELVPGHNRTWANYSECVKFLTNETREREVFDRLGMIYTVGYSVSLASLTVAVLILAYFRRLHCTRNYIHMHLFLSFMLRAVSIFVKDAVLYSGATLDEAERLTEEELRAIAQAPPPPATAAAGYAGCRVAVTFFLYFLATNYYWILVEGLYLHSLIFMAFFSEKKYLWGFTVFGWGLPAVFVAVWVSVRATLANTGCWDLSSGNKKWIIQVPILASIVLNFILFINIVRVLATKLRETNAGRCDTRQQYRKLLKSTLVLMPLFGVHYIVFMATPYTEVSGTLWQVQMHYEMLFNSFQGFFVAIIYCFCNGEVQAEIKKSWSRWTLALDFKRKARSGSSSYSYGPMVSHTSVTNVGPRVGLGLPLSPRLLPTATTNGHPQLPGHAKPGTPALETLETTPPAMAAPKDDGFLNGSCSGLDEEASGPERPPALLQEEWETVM
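HEK-293-derived GP2 cells expressing PTHR1 and a GloSensor cAMP reporter, 3,000/well, plated overnight, given luciferin plus IBMX (each 0.5 mM as added) for 1 h at 37 °C, then compound for 1 h at 37 °C. Luminescence was read after 15 min at room temperature.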
HEK293 tox – cytotoxicity counter-screen for GLP-1 receptor inverse agonists. Potency, µM (doses to about 38.3 µM), without a hit: at the top dose activity change, negative = inhibition, actives largely listed as inhibitors. AID 624418. HEK293 cAMP-luciferase reporter cells, luminescence, 24 h. hit rate 0.13% among 410,000;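 further: loss of luciferase light is scored as toxicity; on the % scale 0 is the no-effect control and ±100 the full control effect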
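Luminescence readout: signal drop marks cytotoxicity. Plated cells grew 12 h at 37 °C, 5% CO2, received 23 nL compound for 24 h, then got luciferase reagent, read after 12 min at RT.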
GLP1R ag – agonists of human GLP-1 receptor | P43220 | HEK293 GLP-1R CRE-luciferase, luminescence, 4-6 h; cells express a hypersensitive GLP-1R form | Potency, µM (highest dose often 45.6 µM), for the others: at the highest dose activation, hits mostly activators | hit rate 0.007% among 380,000; further: % of control where 0% means no effect
GLP-1R inv ag – inverse agonists of human GLP-1 receptor; P43220; HEK293 GLP-1R CRE-luciferase, luminescence, 24 h; GLP-1R form is constitutively active; Potency, µM (doses to about 38.3 µM), for the others: top-dose activity change, negative = inhibition, actives largely listed as inhibitors; hit rate 1.6% among 410,000; further: on the % scale 0 is the no-effect control and ±100 the full control effect; nearly all actives have a fitted effect of over 55% in size
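Seeding at 200 cells/uL, 12 h culture, 24 hr compound treatment, then luciferase reagent and a luminescence read; cells are HEK293 stably expressing a constitutively active GLP-1R plus cAMP-responsive luciferase.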
* marks the source's active call; other numbers are inactive results; i = inactive; ? = inconclusive; . = no result given; [ ] = dose if it differs, or a comment. Sampled rows, rich in hits. Any-hit rate of the full collection: about 1.7%. The call rests on the fitted dose curve; in most records, active means well fitted curve in the direction sought with a large enough effect; inconclusive means small, poorly fitted or top-dose-only effect, or another doubt; inactive means no such curve, though single readings can be large; an effect the other way counts as inactive or inconclusive. Potency means the concentration at half of the fitted maximal effect.

SMILES	PTHR1 agonist	HEK293 tox	GLP1R ag	GLP-1R inv ag
Cc1c(C(=O)NNc2c(Cl)cccc2Cl)n(C)oc1=O	i	-19.3%	-6.4%	3.55µM*
Cc1cc2cc(CCNC(=O)C(=O)c3c[nH]c4ccccc34)c(=O)[nH]c2cc1C	-12.6%	-24.6%	13.7%	10µM*
Cc1cc(NC(=O)CSc2nnc(COc3ccccc3)n2Cc2ccco2)no1	i	4.7%	-8.4%	1.4%
COc1ccc(C(CCNCc2ccc(N(C)C)cc2)c2ccccc2OC)cc1 (centres undefined)	-19.9%	?	14.7%	10µM*
O=C(NCCCCc1ccccc1)c1cccc(NC(=O)C2CCCCC2)c1	-28.9%	-19.8%	-5.6%	11.2µM*
O=C(Cc1ccccc1)N(Cc1cccnc1)c1nc2ccc(F)cc2s1	-47.4%	-8.3%	.	?
CCCn1c(C(C)Nc2nc(-c3ccc(C)cc3)cs2)nc2ccccc21 (centres undefined)	16.4%	?	6.0%	11.2µM*
CCC(C(=O)O)C1OC(C(C)C(O)C(C)C(=O)C(CC)C2OC3(C=CC(O)C4(CCC(C)(C5CCC(O)(CC)C(C)O5)O4)O3)C(C)CC2C)C(C)CC1C (centres undefined)	.	.	-5.7%	.
CC1(C)Cc2cccc(C(=O)NC3CCN(Cc4ccccc4)CC3)c2O1	i	-27.7%	5.3%	10µM*
CCC1Nc2ncnc(N3CCc4ccccc4C3)c2N(Cc2ccc(Cl)cc2)C1=O (centres undefined)	-31.7%	-15.7%	-1.8%	7.94µM*
Cc1cccc(NC(=O)N2CCc3c(sc4c3CCCC4)C2c2ccc(F)cc2)c1 (centres undefined)	i	0.0%	.	?
CCc1ccc(CNC(=O)c2ccc(-n3c(C)cc4c3CCC(C)C4)cc2)cc1 (centres undefined)	-1.3%	-12.4%	.	12.6%
O=[N+]([O-])c1cc(-c2csc(NCCc3nc4cc(Cl)c(Cl)cc4n3CCCO)n2)ccc1Cl	-36.5%	?	-0.2%	14.1µM*
Cc1ccc(C)c(N2CCN(C(C(=O)NC3CCCC3)c3ccco3)CC2)c1 (centres undefined)	-19.1%	2.6%	.	2.4%
COc1ccc(C2CC(=O)N(CC(=O)Nc3ccc(C)c(Cl)c3)c3ccccc3S2)cc1OC (centres undefined)	-16.8%	-9.1%	9.4%	?
COc1cc2ncc3c(-c4ccccc4)nn(-c4ccc(C)cc4)c3c2cc1OC	i	-9.5%	.	14.3%
NC(=S)N/N=C1\CC(c2ccc3c(c2)OCCO3)Oc2ccc(F)cc21 (centres undefined)	-11.4%	?	25.0%	3.55µM*
CCc1ccc(NC(=O)N2CCOc3ccc(Cl)cc32)cc1	-32.1%	10.3%	.	?
COc1cc2c(cc1OC)C(COc1ccc3c(C)cc(=O)oc3c1)N(C(=O)Cc1ccc(F)cc1)CC2 (centres undefined)	i	-5.2%	.	6.7%
c1ccc(CN2CCC(Nc3nc(-c4ccccc4)nc4ccccc34)CC2)cc1	i	?	-28.5%	5.01µM*
O=C(NCCCN1CCN(c2cccc(Cl)c2)CC1)c1cnn(-c2ccc(F)cc2)c1-n1cccc1	-33.5%	?	-1.4%	?
CCOC(=O)N1CCN(c2nc(-c3ccccc3)c3cc(C)ccc3n2)CC1	-1.6%	56.2%	8.5%	7.1%
Clc1cc2cccnc2c2ncccc12	-91.6%	?	-2.0%	4.47µM*
Cc1cccc(C)c1NC(=O)c1ccc(-c2ccc(Cl)cc2Cl)o1	-37.7%[57.5 µM]	-2.1%	-7.5%	1.58µM*
CCc1ccc(OCCNC(=O)c2ccccc2SCc2ccc(F)cc2)cc1	-39.0%	-3.7%	-2.5%	8.91µM*
SMILES	PTHR1 agonist	HEK293 tox	GLP1R ag	GLP-1R inv ag
Cc1ccnc(NC(=O)c2ccc(S(=O)(=O)N3CCCCC3)cc2)c1	-13.0%	-0.9%	0.8%	-6.4%
O=C(Nc1ccc2ccccc2c1)c1onc2c1CCCC2	-36.9%[57.5 µM]	-4.5%	-0.7%	8.91µM*
COc1ccc(NC(=O)C(NC(=O)Cc2cccs2)c2ccc(OC)cc2)cc1 (centres undefined)	-1.1%	-8.2%	.	1.7%
CCCCCCn1c(O)c(/C=C2\C=NN=C2c2ccccc2)sc1=S	-24.6%	11.2µM*	1.4%	?
Cc1ccc2ccc(C(Nc3ccccc3)c3ccccc3)c(O)c2n1 (centres undefined)	-74.6%	5.5%	.	6.31µM*
O=C(c1ccccc1)N(C(=O)c1ccccc1)N1CCCC1	-0.5%	-4.6%	9.7%	10µM*
O=C(Nc1ccc(Cl)cc1)Nc1ccc(Cl)c(C(F)(F)F)c1	.	.	-3.7%	.
O=C(CCCN1C(=O)/C(=C/c2cccc(Br)c2)SC1=S)N1CCOCC1	-6.8%	1.5%	7.7%	1.4%
COC(=O)c1ccc(/C=N/OCC(=O)NC2CCCC(C)C2C)cc1 (centres undefined)	i	-11.9%	6.4%	?
CCc1ccc(OCC(=O)N(Cc2ccc(C)cc2)Cc2ccco2)cc1	-75.2%	8.3%	.	?
CCCC[C@@H]1CNCCN1CCc1cc(C(F)(F)F)cc(C(F)(F)F)c1	-3.0%	?	-6.5%	11.2µM*
CN(C)CCCN(C(=O)CCc1ccccc1)c1nc2ccc(Cl)cc2s1	-10.9%	?	-0.3%	3.55µM*
CC1CCC(NC(=O)C2(C)Cc3ccccc3C(=O)N2Cc2ccccc2Cl)CC1 (centres undefined)	i	-9.1%	.	4.1%
c1ccc(CN2CCC(CNc3ncnc4ccccc34)C2)cc1 (centres undefined)	-7.5%	-24.8%	2.0%	?
O=C(NC1CCCCC1)c1n[nH]c2c1CCCCC2	-93.2%	4.6%	-7.8%	2.51µM*
O=C(CCl)N1N=C(c2ccco2)CC1c1cccs1 (centres undefined)	-5.7%	?	-21.4%	0.0%
COc1cc(CN2CC(=O)N(c3ccc(C)c(Cl)c3)C2=S)cc(OC)c1OC	i	-18.6%	12.4%	8.91µM*
O=C(NC(c1ccc(F)cc1)c1ccc2ccccc2n1)C1CCN(Cc2ccc(Oc3ccccc3)cc2)CC1 (centres undefined)	?	-27.8%	-1.3%	?
CCOC(=O)c1ccc(NC(=O)C2(c3ccc(OC)cc3)CCOCC2)cc1	-15.9%[57.5 µM]	-22.6%	0.6%	?
CCOc1ccccc1CNC(=O)c1ccc(CS(=O)Cc2cccc(Cl)c2)o1 (centres undefined)	-19.3%	-8.3%	.	?
O=C(c1ccco1)c1cn(CCOc2ccc(Cl)cc2)c2ccccc12	-24.9%	-3.3%	.	-15.0%
CC(C)(C)NC(=O)c1ccc2c(c1)C1C3CCC(C3)C1C(c1ccccc1)N2 (centres undefined)	i	2.5%	-1.3%	2.82µM*
Cc1ccccc1NC(=O)c1ccc(-c2ccc(Cl)cc2Cl)o1	-8.3%	-0.4%	9.1%	?
O=C(c1cccs1)N1N=C(c2ccccc2)CC1c1ccccc1O (centres undefined)	i	-13.6%	19.5%	8.91µM*
CCOc1ccc(Nc2nc(C)c(NC(=O)c3cccc(OC)c3)c(Nc3ccc(OCC)cc3)n2)cc1	17.2%	-22.3%	-12.4%	?
c1cncc(-c2nc(N3CCOCC3)c3c4c(sc3n2)CCC4)c1	i	-4.5%	10.0%	110.2%
c1ccc(CNc2nc(N3CCN(Cc4ccccc4)CC3)nc3ccccc23)cc1	-33.4%	-28.3%	9.1%	3.98µM*
Cc1ccc(C(=O)N(CCc2ccccc2)Cc2ccccc2)cc1S(=O)(=O)N1CCOCC1	-23.7%	-10.5%	5.4%	10µM*
